The values below come from PubChem BioAssay AID1347421 (Sanford-Burnham Center for Chemical Genomics, 2020).

In all, about 1,500 compounds were measured (“activity”: median about 2, lowest 2% from about -18 on). This excerpt belongs to a sample that is enriched for the lowest values. Activity calls are given as the source filed them.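 Rule for the calls: active = inhibition of at least 40% at 10 µM; inconclusive = no clear call, values can overlap the other calls; inactive = the rest.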

For this assay, the target named is Sulfhydryl oxidase 1 (Homo sapiens) (UniProt O00391). Description: QSOX1 enzyme inhibitors, confirmation, biochemical, ROS-Glo luminescence, single concentration (AID 1347421).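 Note: 0% = DMSO wells with enzyme and 100% = wells lacking QSOX1 enzyme.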 The following applies: recombinant hQSOX1, RNase A substrate, ROS-Glo H2O2 luminescence; at 10 µM.
Chain of Sulfhydryl oxidase 1 (Homo sapiens) (O00391 whole entry, looked up): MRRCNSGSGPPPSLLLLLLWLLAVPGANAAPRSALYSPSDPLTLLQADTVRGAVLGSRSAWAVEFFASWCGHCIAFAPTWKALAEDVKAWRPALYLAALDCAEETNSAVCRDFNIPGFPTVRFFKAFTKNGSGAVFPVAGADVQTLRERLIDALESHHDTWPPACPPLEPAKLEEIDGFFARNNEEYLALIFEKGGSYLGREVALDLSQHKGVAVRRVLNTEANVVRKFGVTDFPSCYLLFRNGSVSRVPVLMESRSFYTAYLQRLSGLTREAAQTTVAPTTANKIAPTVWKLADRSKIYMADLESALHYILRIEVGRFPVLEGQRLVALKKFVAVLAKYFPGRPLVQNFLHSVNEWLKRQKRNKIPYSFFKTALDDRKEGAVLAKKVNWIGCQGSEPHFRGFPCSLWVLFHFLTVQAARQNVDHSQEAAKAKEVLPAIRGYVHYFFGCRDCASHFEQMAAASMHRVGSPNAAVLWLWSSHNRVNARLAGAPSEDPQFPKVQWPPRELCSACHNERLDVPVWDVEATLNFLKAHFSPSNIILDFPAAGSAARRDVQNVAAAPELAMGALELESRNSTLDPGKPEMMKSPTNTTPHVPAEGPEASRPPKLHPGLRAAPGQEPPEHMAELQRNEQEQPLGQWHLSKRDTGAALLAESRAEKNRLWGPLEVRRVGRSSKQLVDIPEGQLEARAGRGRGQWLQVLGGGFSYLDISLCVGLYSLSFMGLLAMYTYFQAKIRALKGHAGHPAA
With `COc1ccccc1C(=O)C1CCCN(Cc2ccc(OCCO)cc2)C1` (stereo unspecified), the activity is 1.5%.
The result for `O=C(CCc1ccsc1)N1CCOC(Cc2ccccc2Cl)C1` (stereo unspecified) reads 20.5%.
The result for `O=C(NCC(c1ccc(F)cc1)N1CCCC1)c1cn(CCN2CCOCC2)nn1` (stereo unspecified) reads 2.4%; that for `CCCn1c(=O)c2c(nc3n2CCN3Cc2ccco2)n(C)c1=O`, -9.9% (inactive); that for `O=C(CN1CCCCCC1)Nc1ccc(Cl)cc1`, -10% (inactive).
Under `OC(COc1ccccc1CNCCc1cnccn1)CN1CCSCC1` (stereo unspecified) stands 7.9%; under `CC(C)CCCC1CN(C(=O)CCC(N)=O)CCO1` (stereo unspecified), 6.8%; under `Cc1cccc(N2CCN(CC(=O)Nc3ccc(S(N)(=O)=O)cc3)CC2)c1C`, -11.2% (inactive).
Take `Cc1ccccc1C(=O)Nc1ccccc1C(=O)N(C)C`: the activity was -20% (inactive).
For `COC1=C(OC)C=CC(c2nnn(C3CCNCC3)n2)=[C+]1`, the activity is -20.6% (inactive).
In the case of `C=CCNC(=O)CCc1ccc(S(=O)(=O)NC)cc1`, the activity is -11.4% (inactive).
Turning to `CCN1CCCC1CNC(=O)CCC1CCN(Cc2cc(OC)c3c(c2)OCO3)CC1` (stereo unspecified), the activity was determined as 0.6%.
Consider `Cc1ccccc1C(=O)Nc1c(Cl)ccc2nsnc12`, for which the activity is 0.9%.
In the case of `CC(=O)Nc1ccc(S(=O)(=O)N2CCN(C(=O)N3CCCCCC3)CC2)cc1`, the activity is -1.3% (inactive).
In the case of `c1ccc(CCCc2nn3c(-c4cccnc4)nnc3s2)cc1`, the activity worked out at 3%.
Under `COC(=O)CCCNC(=O)C1CCC(=O)N(Cc2ccccc2OC)C1` (stereo unspecified) stands 1.6%.
As for `Cc1nc(-c2ccc(CN3CCC(CCn4cccn4)CC3)cc2)[nH]c(=O)c1F`, the activity is 7.1%.
With `Cc1cc(C)c(S(=O)(=O)Nc2ncn[nH]2)c(C)c1`, the activity is -18.4% (inactive).
In the case of `COC(=O)C1CCCCN1C(=O)c1ccc2oc(C(C)C)nc2c1` (stereo unspecified), the activity came out at 4.4%.
The result for `COc1ccc2oc3nc(=O)c4ccccc4c-3cc2c1` reads -123% (inactive); that for `c1ccc(Cc2nn3c(-c4ccco4)nnc3s2)cc1`, -5.1% (inactive); that for `Fc1ccc(C2(c3noc(-c4cn[nH]c4)n3)CCOC2)cc1` (stereo unspecified), 2.1%.
As for `Cc1cc(Br)c(S(=O)(=O)NCc2ccncc2)cc1C`, the activity was found to be 3.4%.
The result for `O=C(CC1C(=O)NCCN1Cc1cccnc1)NCCCn1ccc2ccccc21` (stereo unspecified) reads 3.3%; that for `O=C(Nc1ccccc1C(=O)NC1CC1)c1ccccc1Cl`, 11.7%.
The result for `Cc1nc(C)c(CN2C[C@H]3OC(=O)N(CCCc4ccc(F)cc4)[C@H]3C2)nc1C` reads 8.2%; that for `Cc1ccc(C(=O)N2CCC3(CCCN(Cc4ccc(F)c(F)c4)C3=O)C2)cn1` (stereo unspecified), 3.9%; that for `COc1ccc(C2CC(=O)c3cn[nH]c3C2)cc1` (stereo unspecified), -17.7% (inactive).
For the compound `NCc1ccccc1SC1=[C+]C=C[C+]=C1CN1CCOCC1`, the activity was -11.3% (inactive).
The result for `O=C(NC(=O)N1CCCC1)c1ccc(Cl)cc1` reads -2.8% (inactive).
Turning to `COCCN1CCC(CN(Cc2ccncc2)Cc2csc(C(C)=O)c2)CC1`, the activity is -7.9% (inactive).
Under `Cc1cccc(S(=O)(=O)NCC2CCN(c3cnn(C)c(=O)c3)C2)c1` (stereo unspecified) stands 5.8%; under `O=C(c1ccc(-c2ccccc2)cc1)C1CCCN(C(=O)CN2C(=O)CSC2=O)C1` (stereo unspecified), 5.7%.
Under `COc1cccc(-c2n[nH]c3c2CN(CCc2ccccc2)CC3)c1` stands 5.1%.
`CN(CCc1ccccn1)[C@@H]1CCN(Cc2ccc(C#CCO)s2)C[C@H]1O`: the activity was found to be 4.2%.
For `CCN(CC)C(=O)NCc1ccccn1`, the activity is -15.1% (inactive).
On to `O=C(c1cc(S(=O)(=O)N2CCOCC2)c(Cl)cc1Cl)N1CCSCC1`, for which the activity was -18.4% (inactive).
For the compound `CC(C)(C)C1(c2ccccc2)NC(=O)N(CC(=O)N2CCCCC2)C1=O` (stereo unspecified), the activity is -23.9% (inactive).
As for `C=C(C)CN(CC)C(=O)c1cc(COc2ccc(-n3cncn3)cc2)on1`, the activity was 9.4%.
Under `COC(=O)c1ccc(CNC(=O)CC2C(=O)NCCN2Cc2cccs2)cc1` (stereo unspecified) stands 2.8%; under `NC(=O)C1(N2CCCCC2)CCN(C(=O)C2CCC(=O)N(C3CCCC3)C2)CC1` (stereo unspecified), 5.6%.
The result for `COCC(=O)Nc1ccc(S(=O)(=O)N2CCCC(C)C2)cc1` (stereo unspecified) reads 7.5%.
As for `COc1cccc(NC(=O)CCC2CCN(C(=O)CCc3cnccn3)CC2)c1`, the activity was -0.4% (inactive).
In the case of `O=C(NCc1ccccc1)N1CCN(CCO)CC1`, the activity is 2.5%.
`COCCCNc1nc2nonc2nc1N(C)CCN1CCOCC1`: the activity is -1.4% (inactive).
As to `COc1ccc(N2CCN(C(=O)c3ccc(-n4cnnc4)cc3Cl)CC2)cc1`, the activity was -13.7% (inactive).
With `CC(C)Cn1c(CN(C)Cc2ccco2)cnc1S(=O)(=O)CC1CCCO1` (stereo unspecified), the activity came out at 4.1%.
Take `CCOC(=O)c1cccc(CSc2n[nH]c(N)n2)c1`: the activity is -1.9% (inactive).
The result for `Cc1occc1-c1nnc2n1N=C(c1ccccc1)CS2` reads -19.7% (inactive).
Take `COc1ccc(F)c(CN2CCCC3(CCN(S(=O)(=O)N(C)C)C3)C2=O)c1` (stereo unspecified): the activity worked out at 0.3%.
Consider `c1ccc(Cc2nn3c(-c4cccs4)nnc3s2)cc1`, for which the activity is -5.3% (inactive).
The result for `COc1cc(C)nc(NC(=O)Nc2cccc(Cl)c2)n1` reads -2.3% (inactive); that for `CCN(CC1CCCO1)C(=O)C1CCN(C2CCN(Cc3ccccc3C)CC2)CC1` (stereo unspecified), 9.1%.
Turning to `O=C(NCC(O)CO)c1ccc(OC2CCN(CCc3ccccc3)CC2)cc1` (stereo unspecified), the activity was -0.6% (inactive).
As to `Cc1occc1-c1nnc2sc(CCc3ccccc3)nn12`, the activity is -18.1% (inactive).
Consider `c1ccc(-c2nn3c(-c4cccs4)nnc3s2)nc1`, for which the activity was -20.4% (inactive).
